# High-throughput results deposited in PubChem BioAssay by National Center for Advancing Translational Sciences (NCATS).
# AmpC no deterg – blocks E. coli AmpC beta-lactamase in detergent-free assay; AID 485341; P00811; 0.52% of 330,000 active; Potency, µM (series often up to 57.1 µM), without a hit: at the highest dose activity change, negative = inhibition, most hits filed as inhibitors; AmpC nitrocefin hydrolysis, absorbance 480 nm, 0.0001% Triton;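 also: plate controls were no compound for no effect and no enzyme for full effect; nearly all actives have a fitted effect of over 20% in size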
# Target sequence (P00811 whole entry, looked up): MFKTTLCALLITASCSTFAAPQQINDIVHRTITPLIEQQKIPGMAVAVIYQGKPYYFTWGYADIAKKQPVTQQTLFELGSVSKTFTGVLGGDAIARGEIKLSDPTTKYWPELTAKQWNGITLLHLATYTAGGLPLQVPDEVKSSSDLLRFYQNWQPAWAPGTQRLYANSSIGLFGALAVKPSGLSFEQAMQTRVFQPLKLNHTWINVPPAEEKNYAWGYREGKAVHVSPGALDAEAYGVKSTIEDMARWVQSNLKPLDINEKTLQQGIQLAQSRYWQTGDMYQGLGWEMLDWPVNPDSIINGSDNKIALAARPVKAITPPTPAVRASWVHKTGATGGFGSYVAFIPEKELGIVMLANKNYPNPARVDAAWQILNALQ
#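 20 mM phosphate pH 7.0 + 0.01% (detergent screen) or 0.0001% Triton X-100; 5.3 nM AmpC reagent; cpd preinc 15 min RT; nitrocefin (800 uM stock) to start; A480 q20 s × 4 min; Activity was normalised to no-enzyme and no-compound control wells.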
# AMA1 RON2 block – disrupts binding of P. falciparum AMA1 to RON2 | AlphaScreen AMA1-biotinylated RON2 peptide binding | Potency, µM (doses to about 58.2 µM), for the others: at the top dose activity change, negative = inhibition, hits mostly inhibitors | 0.2% of 360,000 active;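 also: 0% = vehicle wells and -100% = peptide control; nearly all actives have a fitted effect of over 45% in size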
#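 AMA1 (3D7) with his tag at 25 nM final met compounds first, then biotinylated RON2 peptide at 25 nM; detection used donor plus acceptor beads, 10 µg/mL apiece, read by AlphaScreen after 30 min at room temperature.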
# FMDV antiviral – blocks foot and mouth disease virus | FMDV antiviral cell-based qHTS | Potency, µM (top dose mostly 57.9 µM), without a hit: top-dose activity change, negative = inhibition, usual class: inhibitors | 1.2% of 410,000 active | AID 1159524; calls by dose curve; tested in HEK293T cells; also: read-out not given here; nearly all actives have a fitted effect of over 45% in size
# Sm TGR inh – inhibitors of Schistosoma mansoni thioredoxin glutathione reductase; Q962Y6; purified TGR, DTNB reduction, TNB absorbance 405 nm; Potency, µM (series often up to 114 µM), for the others: top-dose activity change, negative = inhibition, usual class: inhibitors; 3% of 360,000 active; also: nearly all actives have a fitted effect of over 60% in size
#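 First, TGR (20 nM dispensed) and NADPH were mixed with compound. Second, a 15 min room-temperature incubation followed. Third, further NADPH and then DTNB were added to start the reaction. Finally, TNB absorbance was monitored kinetically.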
# AmpC inh detg – inhibitors of E. coli AmpC beta-lactamase with detergent; Potency, µM (series often up to 114 µM), for inactives: top-dose activity change, negative = inhibition, usual class: inhibitors; AID 485294; AmpC hydrolysis of nitrocefin, absorbance 480 nm, 0.01% Triton; P00811; 0.041% of 370,000 active;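 also: 0% = no-compound wells and -100% = no-enzyme wells; nearly all actives have a fitted effect of over 25% in size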
#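 20 mM phosphate pH 7.0 + 0.01% (detergent screen) or 0.0001% Triton X-100; 5.3 nM AmpC reagent; cpd preinc 15 min RT; nitrocefin (800 uM stock) to start; A480 q20 s × 4 min; Activity was normalised to no-enzyme and no-compound control wells.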
# An asterisk follows results filed as active; u = inconclusive; x = no result given; [ ] = another dose, or the depositor's remark. Only some compounds are listed: those with a hit (about 4.1% of all), similar ones and a draw of the others. Unless noted, calls follow the shape of the dose curve; as a rule, active = well fitted curve in the direction sought with a large enough effect; inconclusive = small, poorly fitted or top-dose-only effect, or another doubt; inactive = no such curve, though single readings can be large; an effect the other way counts as inactive or inconclusive. Unless noted, % is scaled to controls: 0 for no effect and ±100 for the full control effect; potency is read from the fitted curve at half-maximal effect.
SMILES,AmpC no deterg,AMA1 RON2 block,FMDV antiviral,Sm TGR inh,AmpC inh detg
O=C(O)C1=C[C@H](c2ccc(Br)cc2)C[C@H](OCc2ccc(CO)cc2)O1,-27.3%,-3.0%,-7.7%,31.6µM*,4.6%
Cc1ccccc1N1C(=O)/C(=C/c2ccco2)C(=O)NC1=S,7.08µM*,x,x,44.7µM*,44.7µM*
COc1cccc(OCc2cc(C(=O)N3CCC(c4ccncc4)CC3)no2)c1,62.7%,-2.7%,-27.1%,-3.4%,u
O=C(CSc1ccccc1Cl)N1CCC(c2nc3ccccc3s2)CC1,49.9%,-4.5%,35.5µM*,6.8%,-11.5%
C[C@H](NC(=O)c1ccccc1)C(=O)N1CCN(Cc2ccc3c(c2)OCO3)CC1,-4.7%,0.7%,-15.0%,x,x
O=C1CCN(c2ccc([N+](=O)[O-])cc2F)CC1,-7.4%,-2.3%,1.9%,39.8µM*,u
COc1nc(OC)nc(Oc2ccc(Cl)cc2[N+](=O)[O-])n1,-5.9%,-5.8%,-16.9%,20.7%,u
Clc1cccc(N2CCN(c3c4c(nc5nncn35)CCC4)CC2)c1,x,x,22.4µM*,1.7%,-3.1%
COc1cccc(NC(=O)CSc2nc(=O)n(Cc3ccccn3)c3c2CCC3)c1,x,x,35.3%,-0.4%,0.0%
COc1ccccc1NC(=O)CN1C(=O)c2cccc3cccc1c23,x,x,-7.3%,6.7%,15.5%
CCOC(=O)c1ccccc1NC1CC(=O)N(c2ccccc2C)C1=O (stereo not drawn),-6.2%,-2.0%,-12.9%,3.55µM*,0.8%
O=C(c1ccco1)N1CCN(Cc2csc(-c3ccccc3Cl)n2)CC1,162.6%,-11.8%,-10.9%,50.1µM*,15.0%
CCOC(=O)[C@]12Cc3c(cc(OC)c(OC)c3OC)[C@H]1N(CCC(=O)OC)C(=O)c1ccccc12,x,-3.7%,u,x,x
COc1ccc(NC(=O)C2CCN(S(=O)(=O)c3c(C)noc3/C=C/c3ccco3)CC2)cc1,x,x,-24.1%,-13.1%,2.8%
O=C(Cn1nnc(-c2cccs2)n1)NCCc1ccccc1,-28.1%,23.1%,43.3%,-8.4%,-12.8%
COc1ccc(-c2ccc(C(=O)NCc3ccccc3)c3occc23)c(C)c1,x,-4.4%,34.8%,x,x
COc1ccccc1CCNc1ncnc2sc(C(=O)N3CCCN(C=O)CC3)c(C)c12,x,x,-26.1%,x,x
COc1cccc(C(=O)NCC(c2ccc3c(c2)OCO3)N2CCN(C)CC2)c1 (stereo not drawn),x,x,-8.0%,8.0%,5.5%
O=C(N/N=C\c1ccco1)c1cncc(Br)c1,-17.1%,x,x,0.4%,3.6%
O=C(O)c1cccc2c1C(=O)c1ccc(-c3ccc(F)cc3OCc3ccccc3)cc1S2(=O)=O,143.0%,3.1%,39.0%,31.6µM*,7.8%
Cc1c(Cl)cccc1NC(=O)CSc1nc(=O)n(CCN2CCOCC2)c2c1CCC2,x,x,-9.0%,-1.7%,3.4%
Cc1cc2n(n1)CCCN2C(=O)Nc1ccc(F)c(Cl)c1,x,x,2.4%,7.7%,1.3%
COc1cccc(N2CCN(C(=O)CCc3c(C)nc4c(c3C)c(=O)n(C)c(=O)n4C)CC2)c1,x,x,0.0%,-0.5%,16.2%
COc1ccccc1N1CCN(C(=S)Nc2ccc(S(=O)(=O)N3CCOCC3)cc2)CC1,136.4%,-0.6%,25.1µM*,-0.9%,5.8%
Cc1cc(CN2CCCC(CNC(=O)c3ccc(F)cc3)C2)cc(C)c1O (stereo not drawn),-36.6%,0.0%,-8.3%,35.5µM*,1.4%
SMILES,AmpC no deterg,AMA1 RON2 block,FMDV antiviral,Sm TGR inh,AmpC inh detg
O=C(/C=C/c1ccccc1)CC(O)(c1ccccc1)C(F)(F)C(F)F (stereo not drawn),-20.3%,-10.5%,x,25.1µM*,5.0%
CCOC(=O)c1ccc(N=c2sc(C(=O)OC)cc(=O)n2-c2ccc(C(=O)OCC)cc2)cc1,u,-17.9%,20µM*,9.1%,-10.6%
Fc1ccc(NC(=S)Nc2ccc(Cl)cc2Cl)cc1,1.5%[2.29 µM],6.3%,25.4%,25.1µM*,-4.8%
N#CCCn1cc(C=C(C#N)C#N)c(-c2ccc(Cl)cc2)n1,-9.1%,1.8%,u,1.26µM*,-4.5%
Cc1ccc(SCc2nc(-c3ccc(C(=O)NCC(C)c4ccccc4)cc3)oc2C)cc1 (stereo not drawn),x,x,u,-10.7%,u
COc1ccc(C(CC(=O)c2ccccc2)CC(=O)c2ccccc2)cc1,-34.1%,2.9%,0.8%,11.1%,1.2%
COc1ccc2ccc3cccc[n+]3c2c1,x,6.5%,0.5%,x,x
N#C/C(=C/c1ccc(N2CCCCCC2)o1)c1ccc(Cl)cc1,-15.1%,-13.9%,25.1µM*,u,-8.3%
O=C1CN(CC(=O)N2CCOCC2)c2ccccc2O1,-21.0%,x,x,20µM*,-4.6%
COC(=O)c1ccc(CSc2nc3ccccc3c(=O)n2C)o1,-9.6%,1.4%,u,44.7µM*,-1.2%
N#Cc1c(N2CCOCC2)nc(-c2ccco2)c2c1CCCC2,-15.7%,4.5%,0.0%,2.82µM*,-8.9%
Cc1noc(/C=C/c2ccco2)c1S(=O)(=O)N1CCC(C(=O)NC(C)c2ccccc2)CC1 (stereo not drawn),-3.0%,3.3%,-14.3%,0.0%,-10.7%
C=CCN1C(=O)CS/C1=C(\C#N)S(=O)(=O)c1ccc(C)cc1,14.1µM*,-7.5%,-22.5%,4.3%,-12.1%
Cc1ccc(C)c(NC(=O)CSc2nnc(-c3ccccc3)o2)c1,39.8µM*,6.1%,-8.2%,6.3%,u
CC(C)c1ccc(NC(=O)c2cnc3sc(N4CCOCC4)nn3c2=O)cc1,x,x,u,-6.5%,8.2%
Cc1ccc(C2C3CSCC=C3C(C#N)=C(N)C2(C#N)C#N)cc1 (stereo not drawn),-29.8%,77.0%,x,u,-0.2%
COC(=O)C1CCCCN1Cc1nc(N(C)C)c2ccccc2n1 (stereo not drawn),x,x,-2.8%,x,x
CCN(CC)S(=O)(=O)c1ccc2c(c1)N(CC(=O)NCCc1ccc(OC)c(OC)c1)C(=O)CO2,x,x,-8.7%,4.9%,11.6%
COc1ccc(/C=C2\CCC/C(=C\C=N\N(C)C)C2=O)cc1,7.8%,u,1.8%,0.0%,-2.8%
CCN(CC)c1nc2cc(OC)ccc2cc1C#N,-0.2%,31.8%,u,35.5µM*,u
COC(=O)c1cc(=O)n(-c2ccccc2)c(=Nc2ccccc2)s1,-9.2%,-19.2%,12.6µM*,39.8µM*,u
Cc1ccc(NCN2C(=O)C3C4C=CC(C4)C3C2=O)cc1 (stereo not drawn),-22.0%,22.4%,2.3%,0.0%,-15.4%
CC(=O)c1ccc(N2CCN(S(=O)(=O)c3cc(-c4onc(C)c4C)ccc3C)CC2)cc1,x,x,u,-0.1%,2.9%
